# Hits are enriched below; roughly 6.7% of the tested compounds scored in any of these assays.
# KB-V1 MDR tox – kills drug-selected multidrug resistant KB-V1 cells; KB-V1 MDR cells viability, CellTiter-Glo, 72 h; Potency, µM (titrated, usually from 46.1 µM), most hits filed as cytotoxic; hit rate 3.4% among 400,000; AID 1347076; further: on the % scale 0 is the no-effect control and ±100 the full control effect; nearly all actives have a fitted effect of over 60% in size
#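 Compound-treated KB-V1 multidrug-resistant cells, 72 h, 37 degrees C; viability by CellTiter-Glo. Fitted qHTS curves give the values.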
# SW480 rereplic – induces DNA re-replication in SW480 colon adenocarcinoma cells. SW480 DNA re-replication, Hoechst DNA content imaging, 48 h. Potency, µM (doses to about 46.1 µM), inactives show at the top dose re-replication activation, hits mostly activators. hit rate 1.8% among 340,000. AID 624297; further: % of control where 0% means no effect; nearly all actives have a fitted effect of over 55% in size
#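 Readout is total intensity of Hoechst-stained nuclei, excited at 405 nm and collected at 500-530 nm. Compound treatment lasted 48 hr at 37 C in 5% CO2 before staining.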
# KB-3-1 cytotox – KB-3-1 parental cell cytotoxicity; KB-3-1 viability, CellTiter-Glo ATP luminescence, 72 h; Potency, µM (doses to about 46.1 µM), actives largely listed as cytotoxic; hit rate 1.4% among 400,000; AID 1347075; further: on the % scale 0 is the no-effect control and ±100 the full control effect; nearly all actives have a fitted effect of over 60% in size
#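 Multi-concentration cytotoxicity screen in KB-3-1 cells grown in DMEM lacking phenol red with 10% FBS. After 72 h at 37 °C with compound, ATP-dependent luminescence was recorded.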
# MCF10A rerep – inducers of DNA re-replication in MCF 10A breast cells; Potency, µM (series often up to 46.1 µM), for the others: at the top dose activity, positive = re-replication, most hits filed as activators; MCF 10A DNA re-replication, Hoechst nuclear intensity, 48 h; hit rate 2.9% among 350,000; AID 624296; further: % of control where 0% means no effect; nearly all actives have a fitted effect of over 50% in size
# PINK1 modulator – PINK1 expression modulation; hit rate 0.2% among 410,000; AID 624263; Potency, µM (highest dose often 76.6 µM), inactives show at the top dose activation (PINK1 increase), usual class: activators; PINK1 immunofluorescence, high-content cytometry, 24 h; active means well fitted activation curve with a large enough effect; inconclusive means small, poorly fitted or top-dose-only effect; cell line not stated here; further: % of control where 0% means no effect; nearly all actives have a fitted effect of over 65% in size
#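 Fluorescence from anti-PINK1 antibody, together with nuclear and cell stains, was scanned on a laser-scanning cytometer. Before staining, stable-line cells were incubated 24 hours with compounds at 5 concentrations; primary antibody 12 h at 10 degrees C.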
# The depositor's hits bear a star; i = inactive; ? = inconclusive; . = no result given; [ ] = dose if it differs, or a comment. Unless noted, the call rests on the fitted dose curve; in most records, active means well fitted curve in the direction sought with a large enough effect; inconclusive means small, poorly fitted or top-dose-only effect, or another doubt; inactive means no such curve, though single readings can be large; an effect the other way counts as inactive or inconclusive. Potency means the concentration at half of the fitted maximal effect.
SMILES,KB-V1 MDR tox,SW480 rereplic,KB-3-1 cytotox,MCF10A rerep,PINK1 modulator
O=C(NCc1ccccc1F)c1cccc(S(=O)(=O)N2CCCCC2)c1,4.1µM*,15%,i,2%,-1%
Cc1ccc(S(=O)(=O)N2CC=C(c3c(C)n(C)c4ccccc34)CC2)cc1,i,-1%,i,?,0%
O=C(c1ccccc1)c1sc(N2CCOCC2)nc1-c1ccccc1,i,0%,i,5%,1%
CC1=NN(c2ccc([N+](=O)[O-])cc2)C(=O)/C1=C\N(C)C,10µM*,-8%,?,-1%,2%
COc1ccc2nc(N=Nc3ccc(O)c4ccccc34)sc2c1,?,?,?,8.2µM*,-1%
N#CC1=C(N)Oc2cc(N)ccc2C1c1cc(Br)cs1 (configuration not stated),?,16µM*,8.2µM*,?,6%
CC(=O)NC1CC2CCCC(C1)N2C(=O)Nc1ccc(Cl)cc1 (configuration not stated),i,.,i,.,0%
COc1ccc(C(=O)Nc2ccccc2[N+](=O)[O-])cc1S(=O)(=O)N1CCOCC1,.,18µM*,.,?,0%
CCCN(CC(=O)Nc1ccccc1C)C(=O)c1nn(CC)c(=O)c2ccccc12,8.2µM*,-3%,i,-3%,3%
CCOc1ccc(NC(=O)CN(C)C(=O)CC(NC(=O)c2ccccc2)c2ccccc2)cc1OCC (configuration not stated),i,1%,i,0%,4%
Cc1ccc(C)c(N(C)S(=O)(=O)c2ccc3[nH]cc(C(=O)NC4CCCC4)c(=O)c3c2)c1,i,.,i,.,?
Cc1ccc(-c2nc(C)c(CCNC(=O)c3cccs3)s2)cc1,?,.,i,.,-1%
Cc1ccc(/C=C/C(=O)Nc2cccc([S+](=O)([O-])Nc3ccccc3F)c2)cc1,?,.,i,.,.
CCCCSc1nnc(CNC(=O)C23CC4CC(CC(C4)C2)C3)n1Cc1ccccc1,2.6µM*,13%,?,?,?
COC(=O)C1CCN(c2csc3ccc(C)cc3c2=O)CC1,?,.,i,.,1%
O=C(CNC(=O)c1cccs1)Nc1ccc2c(c1)OCCO2,i,-6%,i,-2%,1%
COc1ccc2ccccc2c1C1NC(=O)c2ccccc2N1 (configuration not stated),5.8µM*,8.2µM*,2.3µM*,5.2µM*,16%
O=C(Nc1nccs1)c1nc(-c2ccccc2)n(-c2ccccc2)n1,i,-5%,i,16%,-1%
O=C(c1ccc2c(=O)n(Cc3ccco3)c(=S)[nH]c2c1)N1CCN(Cc2ccccc2)CC1,21µM*,1%,?,?,5%[38.3 µM]
CCc1ccc(OCc2ccc(C(=O)NCc3ccccn3)o2)cc1,i,4%,i,26%,2%
COc1ccc(CCN2C(=O)CCC2(C)c2nnnn2Cc2ccccc2)cc1OC (configuration not stated),i,.,i,.,-1%
Cc1ccc2nc(SC(C)C(=O)NC3CCCc4ccccc43)[nH]c2c1 (configuration not stated),21µM*,.,i,?,?
N#Cc1ccc(-c2cccs2)nc1SCc1cccnc1,?,0.73µM*,?,0.41µM*,12%
Cc1cccc(N(C(=O)c2nsc(Cl)c2Cl)C(C(=O)NC2CCCC2)c2ccc(O)cc2)c1C (configuration not stated),21µM*,?,?,17%,45µM*
Cc1ccc(NC(=S)N2CCN(Cc3ccc4c(c3)OCO4)CC2)c(C)c1,i,1%[9.22 µM],i,?,-2%
SMILES,KB-V1 MDR tox,SW480 rereplic,KB-3-1 cytotox,MCF10A rerep,PINK1 modulator
COC(=O)c1c(NC(=O)c2ccccc2OC)sc(C(=O)N2CCOCC2)c1C,i,11%,?,?,0%
O=C1/C(=C/c2cccs2)NC(=S)N1C1CC1,i,18µM*,i,1%,3%
COc1nc(C#N)nc(N2CCCC2)n1,i,.,i,.,0%
COc1ccc2c(c1)[nH]c1c(=O)n(/N=C/C3C(C)C=C(C)CC3C)c(=O)[nH]c12 (configuration not stated),i,5%,i,?,9%
CC1(C(=O)Nc2ccc3c(c2)OCO3)Cc2c(-c3cccc(C(N)=O)c3)ccnc2O1 (configuration not stated),?,.,7.3µM*,.,7%
Cc1c(C(=O)N2CCc3ccccc32)oc2ccccc12,18µM*,19%,i,3%,4%
CCCCn1nc(NC(=O)c2cccs2)c2cc3ccccc3nc21,26µM*,?,?,?,8%[38.3 µM]
